Measurements from the supplement of paper PMC4466140.

Legend:
Test in all cases: SPOT peptide array binding signal intensity (averaged, normalized) (arbitrary units (background-subtracted, floor 0; scale differs between SH3 domains)); higher = stronger binding of the SH3 domain to the peptide
[1] = molecular target: AgAbp1
Procedure: (§1)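 GST-tagged SH3 domains from S. cerevisiae (Sc), A. gossypii (Ag), C. albicans (Ca) and S. pombe (Sp) were incubated at 10 ug/ml overnight at 4 C on cellulose SPOT membranes carrying 292 synthetic 15-mer peptides mined from the S. cerevisiae proteome (cysteines replaced by serines). Binding was detected with anti-GST antibody, HRP secondary and chemiluminescence, quantified with Genespotter, and reported as normalized spot intensities averaged over biological replicates.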

[2] = molecular target: AgBbc1
Procedure: as §1

[3] = molecular target: AgBem1-D1
Procedure: as §1

[4] = molecular target: AgBzz1-D1
Procedure: as §1

[5] = molecular target: AgBzz1-D2
Procedure: as §1

[6] = molecular target: AgCyk3
Procedure: as §1

[7] = molecular target: AgFus1
Procedure: as §1

[8] = molecular target: AgHof1
Procedure: as §1

[9] = molecular target: AgHse1
Procedure: as §1

[10] = molecular target: AgLsb1
Procedure: as §1

[11] = molecular target: AgLsb4
Procedure: as §1

[12] = molecular target: AgMyo5
Procedure: as §1

[13] = molecular target: AgNbp2
Procedure: as §1

[14] = molecular target: AgRvs167
Procedure: as §1

[15] = molecular target: AgSho1
Procedure: as §1

[16] = molecular target: AgSla1-D1-D2
Procedure: as §1

[17] = molecular target: AgSla1-D3
Procedure: as §1

[18] = molecular target: CaAbp1-D1
Procedure: as §1

[19] = molecular target: CaAbp1-D2
Procedure: as §1

[20] = molecular target: CaBbc1
Procedure: as §1

[21] = molecular target: CaBem1-D1
Procedure: as §1

[22] = molecular target: CaBzz1-D1
Procedure: as §1

[23] = molecular target: CaBzz1-D2
Procedure: as §1

[24] = molecular target: CaCyk3
Procedure: as §1

[25] = molecular target: CaFus1
Procedure: as §1

[26] = molecular target: CaHof1
Procedure: as §1

[27] = molecular target: CaHse1
Procedure: as §1

[28] = molecular target: CaLsb1
Procedure: as §1

[29] = molecular target: CaLsb4
Procedure: as §1

[30] = molecular target: CaMyo5
Procedure: as §1

[31] = molecular target: CaNbp2
Procedure: as §1

[32] = molecular target: CaRvs167
Procedure: as §1

[33] = molecular target: CaRvs167-3
Procedure: as §1

[34] = molecular target: CaSho1
Procedure: as §1

[35] = molecular target: CaSla1-D1-D2
Procedure: as §1

[36] = molecular target: CaSla1-D3
Procedure: as §1

[37] = molecular target: ScAbp1
Procedure: as §1

[38] = molecular target: ScBbc1
Procedure: as §1

[39] = molecular target: ScBem1-D1
Procedure: as §1

[40] = molecular target: ScBzz1-D1
Procedure: as §1

[41] = molecular target: ScBzz1-D2
Procedure: as §1

[42] = molecular target: ScCyk3
Procedure: as §1

[43] = molecular target: ScFus1
Procedure: as §1

[44] = molecular target: ScHof1
Procedure: as §1

[45] = molecular target: ScHse1
Procedure: as §1

[46] = molecular target: ScLsb1
Procedure: as §1

[47] = molecular target: ScLsb2
Procedure: as §1

[48] = molecular target: ScLsb3
Procedure: as §1

[49] = molecular target: ScLsb4
Procedure: as §1

[50] = molecular target: ScMyo3
Procedure: as §1

[51] = molecular target: ScMyo5
Procedure: as §1

[52] = molecular target: ScNbp2
Procedure: as §1

[53] = molecular target: ScPex13
Procedure: as §1

[54] = molecular target: ScRvs167
Procedure: as §1

[55] = molecular target: ScSho1
Procedure: as §1

[56] = molecular target: ScSla1-D1-D2
Procedure: as §1

[57] = molecular target: ScSla1-D3
Procedure: as §1

[58] = molecular target: SpAbp1-D1
Procedure: as §1

[59] = molecular target: SpBbc1
Procedure: as §1

[60] = molecular target: SpBzz1-D1
Procedure: as §1

[61] = molecular target: SpBzz1-D2
Procedure: as §1

[62] = molecular target: SpCyk3
Procedure: as §1

[63] = molecular target: SpHof1
Procedure: as §1

[64] = molecular target: SpHof1-2
Procedure: as §1

[65] = molecular target: SpHof1-3
Procedure: as §1

[66] = molecular target: SpHse1
Procedure: as §1

[67] = molecular target: SpLsb1
Procedure: as §1

[68] = molecular target: SpLsb4
Procedure: as §1

[69] = molecular target: SpMyo1
Procedure: as §1

[70] = molecular target: SpNbp2
Procedure: as §1

[71] = molecular target: SpPex13
Procedure: as §1

[72] = molecular target: SpRvs167
Procedure: as §1

[73] = molecular target: SpSla1-D1-D2
Procedure: as §1

[74] = molecular target: SpSla1-D3
Procedure: as §1

With RSRRSSFAYPQQVAI the “SPOT peptide array binding signal intensity” value [1] was 22, the “SPOT peptide array binding signal intensity” value [2] was 64 and the “SPOT peptide array binding signal intensity” value [3] was 91.5. The “SPOT peptide array binding signal intensity” value [4] was 32, the “SPOT peptide array binding signal intensity” value [5] was 50.5 and the “SPOT peptide array binding signal intensity” value [6] was 1. The “SPOT peptide array binding signal intensity” value [7] was 200, the “SPOT peptide array binding signal intensity” value [8] was 33.5 and the “SPOT peptide array binding signal intensity” value [9] was 254. For the same binder, the “SPOT peptide array binding signal intensity” value [10] was 2.5, the “SPOT peptide array binding signal intensity” value [11] was 39.5 and the “SPOT peptide array binding signal intensity” value [12] was 6.25. The “SPOT peptide array binding signal intensity” value [13] was 39, the “SPOT peptide array binding signal intensity” value [14] was 2.33 and the “SPOT peptide array binding signal intensity” value [15] was 9. For the same binder, the “SPOT peptide array binding signal intensity” value [16] was 63.5, the “SPOT peptide array binding signal intensity” value [17] was 4.5 and the “SPOT peptide array binding signal intensity” value [18] was 170. The “SPOT peptide array binding signal intensity” value [19] was 152, the “SPOT peptide array binding signal intensity” value [20] was 258 and the “SPOT peptide array binding signal intensity” value [21] was 20.5. For the same binder, the “SPOT peptide array binding signal intensity” value [22] was 84.5, the “SPOT peptide array binding signal intensity” value [23] was 102 and the “SPOT peptide array binding signal intensity” value [24] was 9. The “SPOT peptide array binding signal intensity” value [25] was 262, the “SPOT peptide array binding signal intensity” value [26] was at most 0 and the “SPOT peptide array binding signal intensity” value [27] was 4.5. For the same binder, the “SPOT peptide array binding signal intensity” value [28] was 1.5, the “SPOT peptide array binding signal intensity” value [29] was 70.5 and the “SPOT peptide array binding signal intensity” value [30] was 7.25. The “SPOT peptide array binding signal intensity” value [31] was 130, the “SPOT peptide array binding signal intensity” value [32] was 5.67 and the “SPOT peptide array binding signal intensity” value [33] was 13.5. The “SPOT peptide array binding signal intensity” value [34] was 66.5, the “SPOT peptide array binding signal intensity” value [35] was 55 and the “SPOT peptide array binding signal intensity” value [36] was 2.25. For the same binder, the “SPOT peptide array binding signal intensity” value [37] was 27.5, the “SPOT peptide array binding signal intensity” value [38] was 24.5 and the “SPOT peptide array binding signal intensity” value [39] was 79.5. The “SPOT peptide array binding signal intensity” value [40] was 37, the “SPOT peptide array binding signal intensity” value [41] was 28 and the “SPOT peptide array binding signal intensity” value [42] was 69. For the same binder, the “SPOT peptide array binding signal intensity” value [43] was 157, the “SPOT peptide array binding signal intensity” value [44] was 0.5 and the “SPOT peptide array binding signal intensity” value [45] was 644. For the same binder, the “SPOT peptide array binding signal intensity” value [46] was 1, the “SPOT peptide array binding signal intensity” value [47] was 7.5 and the “SPOT peptide array binding signal intensity” value [48] was 59. For the same binder, the “SPOT peptide array binding signal intensity” value [49] was 24.5, the “SPOT peptide array binding signal intensity” value [50] was 3.5 and the “SPOT peptide array binding signal intensity” value [51] was 8.5. For the same binder, the “SPOT peptide array binding signal intensity” value [52] was 141, the “SPOT peptide array binding signal intensity” value [53] was 10 and the “SPOT peptide array binding signal intensity” value [54] was 8.33. The “SPOT peptide array binding signal intensity” value [55] was 304, the “SPOT peptide array binding signal intensity” value [56] was 339 and the “SPOT peptide array binding signal intensity” value [57] was 20.2. For the same binder, the “SPOT peptide array binding signal intensity” value [58] was 36, the “SPOT peptide array binding signal intensity” value [59] was 3.5 and the “SPOT peptide array binding signal intensity” value [60] was 169. The “SPOT peptide array binding signal intensity” value [61] was at most 0, the “SPOT peptide array binding signal intensity” value [62] was 1.5 and the “SPOT peptide array binding signal intensity” value [63] was 93.5. For the same binder, the “SPOT peptide array binding signal intensity” value [64] was 13, the “SPOT peptide array binding signal intensity” value [65] was 203 and the “SPOT peptide array binding signal intensity” value [66] was 168. The “SPOT peptide array binding signal intensity” value [67] was 7.75, the “SPOT peptide array binding signal intensity” value [68] was 59 and the “SPOT peptide array binding signal intensity” value [69] was 6.75. The “SPOT peptide array binding signal intensity” value [70] was 91, the “SPOT peptide array binding signal intensity” value [71] was 17 and the “SPOT peptide array binding signal intensity” value [72] was 8.83. The “SPOT peptide array binding signal intensity” value [73] was 3 and the “SPOT peptide array binding signal intensity” value [74] was 10.
